Experimental data reported in ChEMBL document CHEMBL1961873, “Compounds: GSK PKIS; Assays: Nanosyn kinase panel” (2012).

Key:
[1] = biological target: MAP/microtubule affinity-regulating kinase 3 (Homo sapiens) (UniProt P27448); settings: at 1 µM;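 further: reported values are averaged percent inhibition of MARK3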
[2] = biological target: T1, MAP/microtubule affinity-regulating kinase 4 (Homo sapiens) (UniProt Q96L34); settings: at 0.1 µM
T1 sequence (whole entry): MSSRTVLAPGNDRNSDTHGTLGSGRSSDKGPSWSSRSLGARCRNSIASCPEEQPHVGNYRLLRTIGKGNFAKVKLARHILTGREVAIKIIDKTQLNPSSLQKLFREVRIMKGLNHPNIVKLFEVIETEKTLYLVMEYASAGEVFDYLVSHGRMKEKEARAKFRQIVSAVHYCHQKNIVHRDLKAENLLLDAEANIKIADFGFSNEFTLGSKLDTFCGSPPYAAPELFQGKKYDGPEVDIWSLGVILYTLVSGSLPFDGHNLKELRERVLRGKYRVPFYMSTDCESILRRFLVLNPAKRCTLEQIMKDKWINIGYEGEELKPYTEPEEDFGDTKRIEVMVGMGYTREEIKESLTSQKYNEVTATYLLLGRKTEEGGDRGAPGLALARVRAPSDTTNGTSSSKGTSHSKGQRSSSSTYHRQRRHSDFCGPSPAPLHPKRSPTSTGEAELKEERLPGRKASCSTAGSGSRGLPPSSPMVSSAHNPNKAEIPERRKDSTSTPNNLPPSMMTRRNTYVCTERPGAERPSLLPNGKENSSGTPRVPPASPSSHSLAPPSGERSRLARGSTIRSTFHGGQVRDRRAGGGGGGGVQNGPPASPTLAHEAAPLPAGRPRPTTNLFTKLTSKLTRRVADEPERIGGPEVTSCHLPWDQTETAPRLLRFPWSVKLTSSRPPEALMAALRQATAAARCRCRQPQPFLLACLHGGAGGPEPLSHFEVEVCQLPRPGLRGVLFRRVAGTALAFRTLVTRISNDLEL

[3] = biological target: T1, MAP/microtubule affinity-regulating kinase 4 (Homo sapiens); settings: at 1 µM
[4] = biological target: Maternal embryonic leucine zipper kinase (Homo sapiens) (UniProt Q14680); settings: at 0.1 µM
[5] = biological target: Maternal embryonic leucine zipper kinase (Homo sapiens) (UniProt Q14680); settings: at 1 µM
[6] = biological target: MAP kinase-interacting serine/threonine-protein kinase 1 (Homo sapiens) (UniProt Q9BUB5); settings: at 0.1 µM
[7] = biological target: MAP kinase-interacting serine/threonine-protein kinase 1 (Homo sapiens) (UniProt Q9BUB5); settings: at 1 µM
[8] = biological target: MAP kinase-interacting serine/threonine-protein kinase 2 (Homo sapiens) (UniProt Q9HBH9); settings: at 0.1 µM
[9] = biological target: MAP kinase-interacting serine/threonine-protein kinase 2 (Homo sapiens) (UniProt Q9HBH9); settings: at 1 µM
[10] = biological target: Serine/threonine-protein kinase MARK2 (Homo sapiens) (UniProt Q7KZI7); settings: at 0.1 µM;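 further: mean percent inhibition of PAR-1Balpha kinase activity, reported from the GSK PKIS screen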
Chain of Serine/threonine-protein kinase MARK2 (Homo sapiens) (Q7KZI7 whole entry): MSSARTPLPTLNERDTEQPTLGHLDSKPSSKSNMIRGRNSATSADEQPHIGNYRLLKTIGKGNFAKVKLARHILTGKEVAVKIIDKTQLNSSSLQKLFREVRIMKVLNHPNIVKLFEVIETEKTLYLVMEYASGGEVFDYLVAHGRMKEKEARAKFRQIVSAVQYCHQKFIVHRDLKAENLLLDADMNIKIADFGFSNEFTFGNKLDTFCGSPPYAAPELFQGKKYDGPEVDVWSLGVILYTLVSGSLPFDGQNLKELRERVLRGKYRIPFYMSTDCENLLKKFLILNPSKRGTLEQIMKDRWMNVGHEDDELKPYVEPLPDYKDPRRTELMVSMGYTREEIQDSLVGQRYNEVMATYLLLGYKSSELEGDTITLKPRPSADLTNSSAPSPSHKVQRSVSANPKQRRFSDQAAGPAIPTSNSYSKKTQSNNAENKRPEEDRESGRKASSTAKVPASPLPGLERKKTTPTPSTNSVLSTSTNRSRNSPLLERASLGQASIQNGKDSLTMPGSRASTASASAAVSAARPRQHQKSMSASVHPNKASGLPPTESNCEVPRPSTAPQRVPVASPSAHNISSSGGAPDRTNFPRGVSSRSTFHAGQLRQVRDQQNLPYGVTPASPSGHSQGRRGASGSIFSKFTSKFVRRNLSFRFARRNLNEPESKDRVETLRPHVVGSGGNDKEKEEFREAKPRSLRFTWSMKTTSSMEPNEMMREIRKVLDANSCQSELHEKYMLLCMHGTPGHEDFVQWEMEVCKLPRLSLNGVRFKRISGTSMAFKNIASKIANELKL

Chain of MAP/microtubule affinity-regulating kinase 3 (Homo sapiens) (P27448 whole entry, looked up): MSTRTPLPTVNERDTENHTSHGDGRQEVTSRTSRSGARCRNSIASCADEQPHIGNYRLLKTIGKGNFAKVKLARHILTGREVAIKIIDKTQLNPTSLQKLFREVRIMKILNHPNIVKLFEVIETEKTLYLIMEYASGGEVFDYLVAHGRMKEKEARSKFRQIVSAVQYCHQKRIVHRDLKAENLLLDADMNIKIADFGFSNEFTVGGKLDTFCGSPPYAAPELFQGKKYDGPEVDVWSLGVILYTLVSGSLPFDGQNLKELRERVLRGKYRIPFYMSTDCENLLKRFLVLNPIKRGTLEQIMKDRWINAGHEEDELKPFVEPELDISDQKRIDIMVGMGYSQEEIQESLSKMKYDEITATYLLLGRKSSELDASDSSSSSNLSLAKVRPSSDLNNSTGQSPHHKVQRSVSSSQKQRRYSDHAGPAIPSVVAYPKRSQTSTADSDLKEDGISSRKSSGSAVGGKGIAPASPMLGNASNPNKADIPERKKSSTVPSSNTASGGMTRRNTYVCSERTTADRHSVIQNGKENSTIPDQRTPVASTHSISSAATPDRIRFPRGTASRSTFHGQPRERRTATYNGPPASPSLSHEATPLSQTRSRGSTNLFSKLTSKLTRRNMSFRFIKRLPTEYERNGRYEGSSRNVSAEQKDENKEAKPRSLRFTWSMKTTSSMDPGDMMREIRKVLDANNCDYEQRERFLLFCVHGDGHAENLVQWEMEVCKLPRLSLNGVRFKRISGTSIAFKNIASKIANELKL
Chain of Maternal embryonic leucine zipper kinase (Homo sapiens) (Q14680 whole entry, looked up): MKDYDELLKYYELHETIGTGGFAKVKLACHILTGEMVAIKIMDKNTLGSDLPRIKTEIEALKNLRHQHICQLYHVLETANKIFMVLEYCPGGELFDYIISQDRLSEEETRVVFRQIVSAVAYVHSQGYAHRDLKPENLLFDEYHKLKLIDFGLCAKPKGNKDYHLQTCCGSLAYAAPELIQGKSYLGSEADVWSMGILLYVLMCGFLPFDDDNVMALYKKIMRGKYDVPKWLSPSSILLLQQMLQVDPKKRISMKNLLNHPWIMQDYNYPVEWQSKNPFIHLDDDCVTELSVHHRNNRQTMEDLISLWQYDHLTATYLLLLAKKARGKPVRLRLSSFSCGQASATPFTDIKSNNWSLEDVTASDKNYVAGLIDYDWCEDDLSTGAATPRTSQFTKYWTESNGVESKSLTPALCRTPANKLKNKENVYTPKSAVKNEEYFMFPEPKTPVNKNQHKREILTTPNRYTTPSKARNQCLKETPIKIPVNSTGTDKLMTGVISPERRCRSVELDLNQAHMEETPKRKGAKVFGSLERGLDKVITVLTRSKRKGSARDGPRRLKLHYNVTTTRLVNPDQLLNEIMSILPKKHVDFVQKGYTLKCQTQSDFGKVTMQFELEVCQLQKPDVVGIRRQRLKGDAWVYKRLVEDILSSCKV
Chain of MAP kinase-interacting serine/threonine-protein kinase 1 (Homo sapiens) (Q9BUB5 whole entry, looked up): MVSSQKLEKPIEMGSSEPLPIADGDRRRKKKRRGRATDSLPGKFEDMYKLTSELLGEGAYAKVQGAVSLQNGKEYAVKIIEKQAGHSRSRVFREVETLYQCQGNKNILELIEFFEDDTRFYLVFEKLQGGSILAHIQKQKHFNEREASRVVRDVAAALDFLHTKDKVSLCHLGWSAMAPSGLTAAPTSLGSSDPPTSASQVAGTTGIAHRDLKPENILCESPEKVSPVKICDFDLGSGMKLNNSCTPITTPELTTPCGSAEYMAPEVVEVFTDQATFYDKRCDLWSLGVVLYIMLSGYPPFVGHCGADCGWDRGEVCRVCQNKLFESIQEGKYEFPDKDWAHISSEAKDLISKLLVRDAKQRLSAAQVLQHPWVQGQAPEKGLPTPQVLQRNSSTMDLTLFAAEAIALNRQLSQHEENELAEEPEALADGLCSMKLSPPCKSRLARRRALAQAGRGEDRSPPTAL
Chain of MAP kinase-interacting serine/threonine-protein kinase 2 (Homo sapiens) (Q9HBH9 whole entry, looked up): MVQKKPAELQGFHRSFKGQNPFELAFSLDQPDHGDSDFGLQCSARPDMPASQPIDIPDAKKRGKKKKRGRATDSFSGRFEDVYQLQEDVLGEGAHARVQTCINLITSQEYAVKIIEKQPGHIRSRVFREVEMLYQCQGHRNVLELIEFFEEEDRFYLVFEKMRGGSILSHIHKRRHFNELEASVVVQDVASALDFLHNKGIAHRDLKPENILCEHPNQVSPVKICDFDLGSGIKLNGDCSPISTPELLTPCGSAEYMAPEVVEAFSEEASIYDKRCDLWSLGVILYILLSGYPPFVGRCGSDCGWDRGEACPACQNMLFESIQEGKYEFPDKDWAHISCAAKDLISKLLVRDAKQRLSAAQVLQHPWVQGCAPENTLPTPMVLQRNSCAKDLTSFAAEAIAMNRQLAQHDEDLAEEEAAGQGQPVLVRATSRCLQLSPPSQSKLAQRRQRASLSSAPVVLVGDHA

| Structure (SMILES) | inhibition [1] [%] | inhibition [2] [%] | inhibition [3] [%] | inhibition [4] [%] | inhibition [5] [%] | inhibition [6] [%] | inhibition [7] [%] | inhibition [8] [%] | inhibition [9] [%] | inhibition [10] [%] |
| --- | --- | --- | --- | --- | --- | --- | --- | --- | --- | --- |
| Cc1ccc2c(-c3ccnc(Nc4ccc5c(c4)OCCO5)n3)c(-c3ccc(C(F)(F)F)cc3)nn2n1 | 5.36 | 1.96 | 3.07 | -1.46 | 0.19 | 0.37 | -0.05 | 0.66 | 1.73 | -0.06 |
| NS(=O)(=O)c1ccc(N/N=C2\C(=O)Nc3ccc(Cl)cc32)cc1 | 13.2 | 2.09 | 11.2 | 3.75 | 8.5 | 2.08 | 10.1 | 1.59 | 5.65 | 0.41 |
| CC(C)c1ccc(Nc2nccc(-c3cnn4ncccc34)n2)cc1 | 3.95 | 0.24 | 2.61 | 5.96 | 26.3 | 3.64 | 11.8 | 2.64 | 15.2 | -1.19 |
| CS(=O)(=O)CCNCc1nc(-c2ccc3ncnc(Nc4ccc(OCc5cccc(C(F)(F)F)c5)cc4)c3c2)cs1 | 1.92 | -0.17 | 1.58 | 0.45 | 2.55 | 3.67 | 7.54 | 0.84 | 6.94 | 0.22 |
| Cc1cc(O)cc(C)c1/C=C/c1cncc(C(=O)N(C)C)c1 | 13.7 | 1.25 | 2.49 | 3.84 | 4.23 | 4.18 | 18 | 2.2 | 9.99 | -1.4 |
| CN(C)C(=O)O[C@@H]1CN[C@@H](C#Cc2cc3ncnc(Nc4ccc(OCc5cccc(F)c5)c(Cl)c4)c3s2)C1 | -0.12 | 0.74 | 1.37 | -0.39 | 3.35 | 0.76 | 3.62 | 0.4 | 5.87 | 0.66 |
| Cc1ccc2c(-c3ccnc(Nc4cccc(C(F)(F)F)c4)n3)c(-c3ccccc3)nn2n1 | 3.93 | 2.61 | 2.82 | 5.84 | 10.4 | 3.3 | 4.19 | 2.04 | 3.52 | 1.89 |
| c1ccc(Cc2nc3ccc(Nc4ncnc5ccccc45)cc3[nH]2)cc1 | 3.72 | 0.9 | 2.17 | 0.16 | 7.57 | 2.13 | 5.06 | 1.25 | 5.19 | 0.28 |
| COc1ccc(-c2nn3ncccc3c2-c2ccnc(Nc3cccc(C(F)(F)F)c3)n2)cc1 | 3.49 | 1.29 | 1.74 | 2.53 | 1.64 | 1.88 | 3.34 | 0.77 | 1.76 | -0.74 |
| NS(=O)(=O)c1cccc(-c2cc3ccncc3cc2OCc2ccccc2)c1 | 9.67 | 2.91 | 6.29 | 4.44 | 6.24 | 3.03 | 6.7 | 3.83 | 25.1 | 3.3 |
| CN(C)CCCn1c(-c2nonc2N)nc2cnccc21 | 3.45 | 2.41 | 3.46 | 6.89 | 20.1 | 1.87 | 5.5 | 0.54 | -0.09 | 1.6 |
| N#Cc1cccc(Nc2nccc(-c3cnn4ncccc34)n2)c1 | 13.1 | 1.74 | 9.89 | 12.5 | 55.9 | 6.09 | 22.5 | 5.65 | 33 | 1.3 |
| c1ccc(Nc2ncc(-c3ccccc3)o2)cc1 | 4.02 | 2.77 | 4.32 | 5.53 | 9.84 | 1.77 | 3.22 | 0.51 | 4.71 | 0.14 |
| CN(C)C(=O)O[C@H]1CN[C@H](C#Cc2cc3ncnc(Nc4ccc(OCc5cccc(F)c5)c(Cl)c4)c3s2)C1 | 3.81 | 1.04 | 1.72 | 1.5 | 4.17 | 2.31 | 6.43 | 1.15 | 6.67 | 0.94 |
| O=S(=O)(CCOCc1ccc(-c2ccc3ncnc(Nc4ccc(OCc5cccc(F)c5)c(Cl)c4)c3c2)o1)c1ccccc1 | 1.33 | 1.36 | 3.69 | 3.07 | 7.12 | 1.49 | 4.07 | -0.55 | 4.88 | -0.42 |
| COC(=O)c1ccc2c(c1)C(=Cc1cc(Br)c(O)c(Br)c1)C(=O)N2 | 3.71 | 0.93 | 5.08 | 6.21 | 22.2 | 1.07 | 5.73 | 2.35 | 19 | 0.84 |
| CC(C)c1ccc2c(c1)NC(=O)/C2=N/Nc1ccc(S(N)(=O)=O)cc1 | -2.09 | -0.86 | 0.13 | 0.88 | 0.52 | 1.43 | 2.29 | 0.22 | 2.57 | -1.41 |
